# Assay outcomes from PubChem BioAssay.
# Compounds with a hit are over-represented: about 5.5% of the library has one in this group of screens.
# Sfp PPTase inh = blocks B. subtilis Sfp PPTase activity; Potency, µM, for the others: largest response in the series, negative = inhibition, hits mostly inhibitors; Biochemical Sfp PPTase activity, qHTS; hit rate 3.5% among 310,000; Q9F4F7; AID 1490;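 further: the enzyme is Sfp with the accession as filed and its product quenches rhodamine fluorescence; potency means the concentration at half of the fitted maximal effect; 0% = enzyme reaction without inhibitor and -100% = no enzyme wells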
#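 Fluorescence-quenching assay with 15 nM Sfp, 5 uM rhodamine-CoA and 12.5 uM BHQ-2-labelled ybbR peptide in pH 7.6 Hepes/MgCl2 buffer. Enzyme was pre-incubated with compound for 15 min at room temperature. Rate was taken from the 30-min fluorescence change (525/598 nm).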
# Coupling enz = coupling enzyme interference in Giardia aldolase counter-screen. hit rate 0.67% among 290,000. coupling enzyme system counterscreen, AmpLite Red fluorescence. activity change, negative = inhibition, % at 58.2 µM, hits read low; in the data active means activity change below about -30%
#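 Final compound at 57.5 uM, incubated 10 min at RT with coupling enzyme reagent (glyceraldehyde-3-phosphate), then 20 min with substrate and AmpLite Red detection. Fluorescence read at 525/598 nm; tests interference with the coupling assay, not aldolase inhibition.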
# Giardia killer = kills Giardia lamblia; activity change, % at 7.66 µM, hits read low; hit rate 0.15% among 340,000; Giardia lamblia trophozoite viability; in the data active means activity change below about -80%; inconclusive means between about -30% and that limit;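 further: parasites exposed to compound for two days anaerobically before the ATP read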
#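 Luminescence from cellular ATP indicates surviving trophozoites (100 cells/well) following 48 hrs anaerobic compound treatment at 37 deg C; signal develops 15-30 min at room temperature.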
# ELG1 DNA repair = inhibitors of ELG1-dependent DNA repair in HEK293T cells | AID 504467 | HEK293T ELG1-luciferase reporter, luminescence, 16 h; DNA damage induced by 5-fluorouridine | hit rate 2.3% among 330,000 | Potency, µM (series often up to 46.1 µM), for inactives: at the top dose activity change, negative = inhibition, actives largely listed as inhibitors; further: potency means the concentration at half of the fitted maximal effect; nearly all actives have a fitted effect of over 55% in size
#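 In this reporter screen, reduction of luminescence relative to DMSO vehicle indicated activity. Compounds and 5-fluorouridine were added together to 2,000 cells per well, incubated for 16 hr at 37 °C, then developed with ONE-Glo.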
# An asterisk follows results filed as active; ? = inconclusive; / = not tested or not shown. Unless noted, the call rests on the fitted dose curve; in most records, active means well fitted curve in the direction sought with a large enough effect; inconclusive means small, poorly fitted or top-dose-only effect, or another doubt; inactive means no such curve, though single readings can be large; an effect the other way counts as inactive or inconclusive. Unless noted, on the % scale 0 is the no-effect control and ±100 the full control effect.
SMILES,Sfp PPTase inh,Coupling enz,Giardia killer,ELG1 DNA repair
CCOC(=O)c1ccc(-n2c(CN3CCC(O)CC3)nc3ccc([N+](=O)[O-])cc3c2=O)cc1,17.8µM*,-2.3,-6.1,-19.8%
COC(=O)c1sc2nc(CSc3nc4ccc(C)cc4[nH]3)[nH]c(=O)c2c1C,-5.7%,2.6,-3.1,-0.5%
C[C@H](NC(=O)[C@H]1N2C(=O)c3ccccc3C2SC1(C)C)C(=O)N1CCC[C@H]1C(=O)O (stereo not given in full),-4.8%,0.0,15.6,16.2%
Cc1cc2ccccc2n1CCNC(=O)c1ccccc1,50.1µM*,-21.3,-29.7,?
COC(=O)CSc1nc(N)c(C#N)c(-c2ccco2)c1C#N,-28.6%,-3.3,11.8,10.8%
Cc1ccccc1OCC(O)Cn1c(Br)nc2c1c(=O)[nH]c(=O)n2C (stereo not given),1.8%,4.4,6.4,?
COc1cc2c(cc1OC)C1O[C@](c3ccsc3)(C2)Oc2cc(-c3ccccc3)oc(=O)c21,-8.4%,-1.5,/,/
Cc1cccc(NC(=O)CC(=O)Nc2cccc(C)c2)c1,3.5%,0.1,-4.0,1.0%
Cc1ccc(-n2ccnc(SCC(=O)NC3CCCCC3)c2=O)cc1F,/,/,2.6,2.3%
COc1cc(C)ccc1OCCOCCOc1cccc2ccc(C)nc12,50.1µM*,2.4,-2.0,-20.5%
O=C(c1cc(C(F)(F)F)cc(C(F)(F)F)c1)N1CCC[C@@]2(CCN(Cc3nccs3)C2)C1,22.3%,-0.3,/,/
CC(=O)NNc1nc(-c2ccc(NC(C)=O)cc2)cs1,50.1µM*,0.4,-20.9,13.1%
Cc1ccc(C(=O)Nc2cccc([N+](=O)[O-])c2)cc1S(=O)(=O)Nc1ccc(NC(=O)c2ccccc2)cc1,10.5%,-3.7,-12.8,5.17µM*
CCSC1(SCC)N=C(N)C2(C#N)C(c3ccccc3)NC3=C(CCC3)C12C#N (stereo not given),7.9%,1.5,26.7,16.4%
C[C@@H]1CN([C@@H](C)CO)C(=O)c2cc(NS(=O)(=O)c3cccs3)ccc2O[C@H]1CN(C)Cc1ccc(C(F)(F)F)cc1,/,/,4.2,16.4µM*
CC1(C)OC2CC3C4CCC5=CC(=O)C=C[C@@]5(C)[C@]4(F)C(O)C[C@@]3(C)[C@]2(C(=O)CO)O1 (stereo not given in full),1.5%,-0.2,/,/
COC(=O)Nc1ccc(S(=O)(=O)N2CCCc3cccc(O)c32)cc1,-3.9%,-1.1,-2.5,18.3µM*
COc1cccc(S(=O)(=O)NCc2ccc(C(=O)N3CCN(C)CC3)cc2)c1,9.1%,4.8,5.3,4.7%
O=C(CCS(=O)(=O)c1ccccc1Cl)NCCC1=CCCCC1,14.4%,/,-14.9,29.0%
CCN(CC)CCn1c2c(c(SCC(=O)Nc3ccc4c(c3)OCCO4)nc1=O)CCCC2,/,/,-3.8,-4.9%
CC(C)OC(=O)CSc1nnc(-c2ccncc2)n1N,5.7%,3.1,5.5,2.6%
C=CCc1c(C)nc(-c2ccccc2)nc1Nc1ccc(O)cc1,-14.7%,1.2,18.3,?
COc1cc(OC)cc(C(=O)N[C@H](C(=O)OCC(=O)c2c[nH]c3ccccc23)C(C)C)c1,/,/,6.6,20.6µM*
COc1cccc(NC(=O)CN(C)C(C)C(=O)N2CCCC2)c1 (stereo not given),/,/,?,15.8%
NCC(O)c1ccc(O)c(O)c1 (stereo not given),/,/,13.7,/
SMILES,Sfp PPTase inh,Coupling enz,Giardia killer,ELG1 DNA repair
CCOc1ccc(CN2CCN(C(=O)c3ccccc3)CC2)cc1,-22.7%,-0.3,-7.8,9.2µM*
O=[N+]([O-])c1ccc2c(c1N1CCCCC1)=NC1(CCCCC1)[N+]=2[O-],25.1µM*,-26.3,14.5,0.0%
CCCCCCCCOC(=O)c1cc([N+](=O)[O-])c(Sc2ncnc3nc[nH]c23)c([N+](=O)[O-])c1,/,/,-9.1,/
CCN(CC)CC(=O)Nc1cc(N(C)C)nc2ccccc12,50.1µM*,0.7,-5.9,9.8%
CN(C)C(=O)c1ccc(NC(=O)COC(=O)Cn2cc(C(F)(F)F)ccc2=O)cc1,/,/,27.2,?
CN(Cc1cccs1)C(=O)CNC(=O)c1ccco1,6.8%,/,15.4,?
COc1ccccc1CN1CC[C@@]2(CCCN(C(=O)c3ccco3)C2)C1,13.9%,5.2,/,/
COc1ccc(S(=O)(=O)N(C)c2ccc(C(=O)N3CCCC3)cc2)cc1OC,-2.8%,-1.9,3.6,?
Cc1cccc(/C=N/NC(=O)c2cc(Br)ccc2OCc2ccccc2)n1,-18.4%,-6.5,3.8,-26.0%
Cc1cc(NC(=O)c2ccc([N+](=O)[O-])o2)ccc1NC(=O)c1ccco1,3.1%,1.1,-94.0*,?
CCCCn1c(-c2ccco2)nc2ccccc2c1=O,-23.9%,4.1,-4.9,-0.8%
Fc1ccc(/C=C2\CCCC3=C2NC(=S)NC3c2ccc(F)cc2)cc1 (stereo not given),44.7µM*,-0.7,/,9.4%
COc1ccc(C(=O)Oc2cccc(Nc3ncnc4ccccc34)c2)cc1OC,-2.3%,1.5,-12.6,16.4µM*
COc1cc(NC(=S)N2CCCC(CO)C2)c(OC)cc1Cl (stereo not given),39.8µM*,0.1,1.8,14.0%
Brc1ccc(-c2noc(COc3ccc4c(c3)CCC4)n2)o1,-11.9%,0.7,-14.9,26.3%
Cc1ccc(-c2ccc(/C=N/NC(N)=S)o2)cc1,20µM*,-1.1,3.0,?
c1coc(CNc2nc3nonc3nc2NCc2ccco2)c1,22.4µM*,-23.9,6.4,0.0%
COc1ccccc1/C=N/NC(=O)CO,10.1%,-1.7,-16.1,0.4%
O=C(CN1C2CCCC1CC(NC(=O)C1CCCCC1)C2)Nc1ccccc1C(F)(F)F (stereo not given),5.8%,-0.4,-4.6,14.6µM*
C=CCNC(=S)NNC(=O)C(CCCC)CC(C)(C)O (stereo not given),17.8µM*,-4.8,-25.0,0.3%
CCCn1nc([N+](=O)[O-])c(C(C#N)c2nc3ccccc3o2)c(Cl)c1=O (stereo not given),-17.4%,0.6,-12.0,-4.6%
CN(C)c1cccc2c1c(NC(=O)c1ccc(F)cc1)nn2C,-10.7%,-27.7,-0.8,2.3%
Cc1cc(NS(=O)(=O)c2ccc(NC(=O)/C=C/c3ccc(C)o3)cc2)nc(C)n1,3.55µM*,0.3,-0.6,-4.6%
COc1ccccc1/C=N/N1C(=O)C(CC(=O)Nc2ccc([N+](=O)[O-])cc2OC)SC1=Nc1cccc(C)c1C (stereo not given),-4.2%,-4.6,/,5.8µM*
N#Cc1c(N)nc(SCC(=O)C23CC4CC(CC(C4)C2)C3)c(C#N)c1-c1ccc(Cl)cc1,4.9%,0.6,-16.6,?
NC(C(=O)O)C(O)C(=O)O (stereo not given),8.7%,1.3,/,/
NC(CSCSCC(N)C(=O)O)C(=O)O (stereo not given),10.7%,1.6,/,/
